Experimental data reported in PubChem BioAssay (NCATS).
Inconclusive results are not listed. Calls of active or inactive are those of the source. The call rests on the fitted dose curve; in most records, active means well fitted curve in the direction sought with a large enough effect; inconclusive means small, poorly fitted or top-dose-only effect, or another doubt; inactive means no such curve, though single readings can be large; an effect the other way counts as inactive or inconclusive. Peptide text beside a SMILES is read from it. * marks the point of attachment. Octanoyl = CCCCCCCC(=O)*

What was measured:
[1] = HEK293 18hr Apoptosis Induction qHTS against the NCATS CANVASS Library (AID 1347357); further: 0% is about no effect
Procedure, shortened: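 HEK293 cells (500/well, DMEM + 10% FBS) treated with an 11-point series for 18 h at 37 degrees C. Caspase-3/7 activity read by Caspase-Glo luminescence after 15 min at room temperature.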

[2] = HPAF-II 18hr Apoptosis Induction qHTS against the NCATS CANVASS Library (AID 1347360); further: 0% is about no effect
Procedure, shortened: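 HPAF-II cells at 500/well were exposed for 18 h at 37 C to an 11-point compound series. Caspase-3/7 activity was read by Caspase-Glo luminescence after 15 min at RT.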

[3] = KB-8-5-11 Cancer Cell Toxicity qHTS against the NCATS CANVASS Library (AID 1347364); further: nearly all actives have a fitted effect of over 75% in size; further: potency means the concentration at half of the fitted maximal effect; on activity change, negative = toxicity: series mostly up to about 46 µM; on the % scale 0 is the no-effect control and ±100 the full control effect
Procedure, shortened: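 Plate 500 KB-8-5-11 cells per well in DMEM + 10% FBS, add compounds by pin transfer, incubate 72 hr at 37C. Add CellTiter-Glo, wait 10 minutes at room temperature, read luminescence.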

[4] = DH5-alpha competent E. coli microbial cell viability qHTS against the NCATS CANVASS Library (AID 1347377); settings: outcome: dose series up to 46.1 µM unless noted; on viability signal change, negative = cytotoxic: 0% is about no effect
Procedure, shortened: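 qHTS, 11-pt; E. coli DH5-alpha, 0.2 OD; o/n 37C/5% CO2; BacTiter-Glo, 20 min RT; luminescence.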

[5] = qHTS for Antimalaria activity screened against the NCATS CANVASS Library (AID 1347380); further: nearly all actives have a fitted effect of over 40% in size; further: potency means the concentration at half of the fitted maximal effect;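 on activity change, negative = inhibition: Plasmodium falciparum strain Dd2 asexual parasites grown in red blood cells; series mostly up to about 29 µM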
Procedure, shortened: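 Dd2 strain, infected erythrocytes 2.5% Hct final / 0.3% parasitemia. 11-pt qHTS titration, 72 h, 37C, 5% O2, 5% CO2. Lysis buffer + SYBR Green, 18 h, fluorescence 485/535 nm.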

[6] = qHTS for activators of Nrf2/ARE signaling pathway screened against the NCATS CANVASS Library (AID 1347391); further: nearly all actives have a fitted effect of over 60% in size; further: potency means the concentration at half of the fitted maximal effect; on activation: 0% is about no effect
Procedure, shortened: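 Plate ARE-bla HepG2 cells at 2000/well and let them settle 5 h. Pin-transfer compounds in DMSO, incubate 16 h at 37C. Load CCF4 for 2 h at room temperature and read blue/green fluorescence.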

[7] = Panc-1005 Cancer Cell Toxicity qHTS against the NCATS CANVASS Library (AID 1347349); further: nearly all actives have a fitted effect of over 60% in size; further: potency means the concentration at half of the fitted maximal effect
Procedure, shortened: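 Step one: seed 1000 cells per well. Step two: incubate 4 h. Step three: add test compounds in 11 concentrations. Step four: culture 72 h, then add CellTiter-Glo and record luminescence after 15min.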

[8] = Inflammasome Signaling qHTS Counterscreen: IL-1-beta AlphaLISA counterscreen against the NCATS CANVASS Library (AID 1347381);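 further: cell-free check with purified IL-1β in medium and no THP-1 cells; series mostly up to about 57 µM; 0% is about no effect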
Procedure, shortened: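 Cell-free interference check: compounds added to medium spiked with 4 pg purified IL-1β. Anti-IL-1β acceptor beads (6 ug/mL) with 0.6 nM biotinylated antibody added for 1 h at RT, then streptavidin donor beads (24 ug/mL) for 30 min in the dark. AlphaLISA read at 680/615 nm.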

[9] = target: Luciferin 4-monooxygenase (Photinus pyralis) (UniProt P08659); experiment: Firefly luciferase counterscreen qHTS: Assay Interference Panel against the NCATS CANVASS Library (AID 1347363); further: series mostly up to about 57 µM; 0% is about no effect
Procedure, shortened: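 Purified P. pyralis luciferase was added to compounds (11-point series) preincubated 15 min at room temperature with substrate containing 0.013 mM D-luciferin and 0.013 mM ATP; luminescence was read after 5 min.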

Chain of Luciferin 4-monooxygenase (Photinus pyralis) (P08659 whole entry, looked up): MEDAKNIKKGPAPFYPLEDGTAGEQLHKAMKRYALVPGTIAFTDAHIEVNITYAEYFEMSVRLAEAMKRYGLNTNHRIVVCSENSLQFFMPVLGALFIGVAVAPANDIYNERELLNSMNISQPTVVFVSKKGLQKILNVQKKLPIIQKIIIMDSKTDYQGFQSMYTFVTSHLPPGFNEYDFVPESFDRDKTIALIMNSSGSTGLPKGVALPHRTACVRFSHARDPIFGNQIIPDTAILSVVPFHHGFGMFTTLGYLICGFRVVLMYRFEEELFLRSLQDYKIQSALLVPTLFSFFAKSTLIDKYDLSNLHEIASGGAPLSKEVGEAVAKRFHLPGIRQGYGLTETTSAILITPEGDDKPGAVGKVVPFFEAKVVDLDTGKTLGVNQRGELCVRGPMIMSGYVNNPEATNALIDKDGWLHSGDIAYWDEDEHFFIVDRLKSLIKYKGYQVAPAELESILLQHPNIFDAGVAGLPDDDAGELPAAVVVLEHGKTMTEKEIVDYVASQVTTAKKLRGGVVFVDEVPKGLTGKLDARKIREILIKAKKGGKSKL

O=c1cc(-c2ccc(O)cc2)oc2c([C@@H]3OC(CO)[C@H](O)[C@@H](O)[C@H]3O)c(O)cc(O)c12 (some centres undefined)
active: Potency [5] 1.3 nM
inactive: Potency [1] | Potency [2] | Potency [3] | outcome [4] | Potency [6]

COc1ccc([C@@H]2c3cc(OC)c(OC)cc3C(=O)C(C)C2C)cc1OC (some centres undefined)
inactive: Potency [7] | Potency [1] | Potency [2] | outcome [8]

C[C@H]1C[C@@H]([C@@H]2CC[C@]34O[C@H](CC[C@@]35C[C@H](C)C(=O)O5)CN24)OC1=O
inactive: Potency [1] | Potency [2] | Potency [9] | Potency [5] | Potency [6]

C=C1C[C@@]23C=CC(=O)[C@@](C)(CCC(=O)Nc4c(O)ccc(C(=O)O)c4O)C2C[C@@H]1CC3O (some centres undefined)
inactive: Potency [1] | Potency [2] | outcome [4] | Potency [5] | outcome [8] | Potency [6]

C[C@@]12CCC[C@@](C)(C(=O)O)[C@H]1CC[C@]13C[C@H]4C[C@H](O[C@@]4(C)C1)[C@H]32
inactive: Potency [7] | Potency [1] | Potency [2] | Potency [9] | Potency [3] | outcome [4] | outcome [8] | Potency [6]

CC1(C)C=Cc2c(ccc3c2OC[C@@H](c2ccc(O)cc2O)C3)O1
inactive: Potency [7] | Potency [1] | Potency [2] | outcome [4]

CC[C@@H]1C[C@@]2(CC)OC(=O)[C@@]3(CC)OC(=O)[C@@H]1[C@@H]23
inactive: Potency [2] | Potency [9] | Potency [3] | Potency [6]

C=C1C(=O)O[C@H]2[C@H]1CC/C(CO)=C\CC[C@@]1(C)O[C@@H]21
active: Potency [7] 10600 nM | Potency [5] 8.4 nM
inactive: Potency [2] | Potency [9] | outcome [4] | Potency [6]

C[C@@H]1C[C@H]2C[C@]3(CCCCN3C)[C@@H]3C[C@H]2[C@H](C1)N(C)C3
inactive: Potency [7] | Potency [1] | Potency [2] | outcome [4] | outcome [8]

COc1ccc([C@@H]2c3cc(OC)c(OC)cc3C(=O)[C@H](C)C2C)cc1OC (some centres undefined)
inactive: caspase activation [2] 1.74% [at 9.19 µM] | activity change, negative = toxicity [3] -6.69% [at 9.19 µM] | viability signal change, negative = cytotoxic [4] 10.6% [at 9.19 µM] | activity change, negative = inhibition [8] -8.6% [at 11.5 µM] | activation [6] 4.51% [at 9.19 µM]

CC1=CC[C@@]2(C[C@@H]1O)[C@@H](C(=O)O)CC[C@H]2C(C)C
inactive: Potency [2] | Potency [9] | Potency [6]

C=C1/C=C\C(CCC)=C\c2csc(n2)C(C)NC(=O)C[C@@]2(CC(=O)O)CCC(=C)[C@H](C1)S2 (some centres undefined)
inactive: Potency [1] | Potency [2] | Potency [9] | Potency [3] | outcome [8]

C1=C2CCCN[C@@H]2[C@@H]2CCN3CCCC[C@@H]3[C@H](C1)C2
inactive: Potency [2] | outcome [4] | outcome [8] | Potency [6]

CC(C)=CCC/C(C)=C/Cc1c(O)c(CC=C(C)C)c(O)c2c(=O)c3cc(O)ccc3oc12
inactive: Potency [1] | Potency [2] | Potency [9] | outcome [8]
active: Potency [7] 14900 nM | Potency [6] 2630 nM

CNc1ccc(Cl)cc1C(=O)OC[C@]1(C)[C@H]2CC[C@]3(C)[C@@H](C[C@@H](OC)[C@H](C)[C@H]3C3=C(O)C(=O)OC3O)[C@]2(C)CC[C@H]1O (some centres undefined)
inactive: Potency [7] | Potency [1] | Potency [9] | Potency [3] | outcome [4] | Potency [5] | outcome [8] | Potency [6]

CCCCCCCC(=O)N[C@@H](CC(C)C)C(=O)N[C@H](C=O)CCC(=O)O (Octanoyl-Leu-Glu-aldehyde)
inactive: Potency [1] | Potency [9] | Potency [3] | outcome [4] | outcome [8] | Potency [6]

CCCCCCCCCCCCCCCC(=O)OC/C=C(\C)CCCC(C)CC(C)C(C)C (centres undefined)
active: Potency [5] 1.9 nM
inactive: Potency [2] | Potency [3] | outcome [4] | Potency [6]

C[C@@H](CCC[C@]1(C)C(=O)C=C[C@]23C[C@H]4C[C@H](O[C@@]4(C)C2)C31)C(=O)N[C@@H](CO)C(=O)O (some centres undefined)
inactive: Potency [1] | Potency [9] | Potency [3] | outcome [4] | outcome [8]

C[C@@H]1O[C@H](c2c(O)cc(O)c3c(=O)cc(-c4ccc(O)cc4)oc23)[C@H](O)[C@H](O)[C@H]1O
inactive: Potency [1] | Potency [2] | Potency [9] | outcome [4] | outcome [8] | Potency [6]

C/C(=C\[C@H](C)C(=O)CCCC1CC(=O)NC(=O)C1)[C@@H]1OC(=O)/C=C/CC/C=C/C[C@@H](O)[C@@H]1C
inactive: Potency [1] | Potency [2] | Potency [9] | outcome [4] | outcome [8] | Potency [6]
active: Potency [7] 1880 nM

C=C[C@]1(C)CC[C@@H]([C@H](C)C(=O)OCC)O1
inactive: Potency [7] | Potency [1] | Potency [2] | outcome [4] | outcome [8]

CC(=O)O[C@@H]1C=C2C(=O)OC[C@]2(O)[C@@]2(C)CCCC(C)(C)[C@H]12
active: Potency [7] 6680 nM | Potency [3] 18700 nM | Potency [5] 18.8 nM
inactive: Potency [9] | outcome [8] | Potency [6]
